# Laboratory results from PubChem BioAssay (NCI).
# This is part of a sample that, as a whole, favours compounds with a hit. Of some 83,000 tested, about 20% had one in any assay.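 Treatment: one concentration, 48 hours, 96-well format. Scoring: percent growth, with anything below 10 considered active.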 Values without a mark were called inactive. Calls of active or inactive are those of the source.
# How the values were obtained:
# Test in all cases: NCI-60 one-dose screen, 48 h (100 = growth as untreated, 0 = no growth, -100 = all killed)
# Conditions in all cases: 10 µM unless noted
# [1] = system: SNB-75 CNS
# [2] = system: SNB-19 CNS
# [3] = system: U251 CNS
# [4] = system: PC-3 prostate
# [5] = system: SK-MEL-5 melanoma
# [6] = system: UACC-62 melanoma
# [7] = system: LOX IMVI melanoma
# [8] = system: SK-MEL-28 melanoma
# [9] = system: SK-MEL-2 melanoma
# [10] = system: SN12C renal
# [11] = system: UO-31 renal
# [12] = system: TK-10 renal
# [13] = system: ACHN renal
# [14] = system: CAKI-1 renal
# [15] = system: CCRF-CEM leukemia
# [16] = system: MOLT-4 leukemia
# [17] = system: SR leukemia
# [18] = system: HT29 colon
# [19] = system: EKVX NSCLC
# [20] = system: A498 renal
Structure (SMILES),growth [1],growth [2],growth [3],growth [4],growth [5],growth [6],growth [7],growth [8],growth [9],growth [10],growth [11],growth [12],growth [13],growth [14],growth [15],growth [16],growth [17],growth [18],growth [19],growth [20]
Clc1ncn[nH]1,83.6%,102%,98.2%,101%,111%,99.7%,102%,103%,99.4%,103%,89.9%,93.8%,98.3%,92.5%,103%,105%,94%,,,
COC(=O)C[C@@H]1CC=CC(=O)/C1=C(O)/C=C/c1ccccc1,,2.77% (active),-67.4% (active),3.43% (active),-97.8% (active),-67.5% (active),-93.3% (active),-35.5% (active),-22% (active),-41.5% (active),-80.8% (active),-23.7% (active),-83.3% (active),-82.9% (active),10.8%,3.09% (active),5.6% (active),-65.3% (active),-30.8% (active),
CC(=O)Oc1ccc(C2OC(c3ccc4ccccc4c3OC(C)=O)=NN2C(C)=O)c(OC(C)=O)c1 (stereo unspecified),,36.9%,13.2%,24.5%,-9.16% (active),-11.8% (active),4.67% (active),37.9%,13%,21.8%,7.69% (active),34.4%,21.2%,18.7%,7.23% (active),2.64% (active),,27.2%,,35%
Nc1nc(SCC2(CCl)COC2)c2[nH]cnc2n1,,99.2%,101%,93.5%,107%,96.2%,95.8%,103%,97.1%,100%,75.9%,102%,95.7%,105%,101%,89%,83.8%,99.2%,107%,
Cc1cc(=O)n2n1-c1ccc(Cl)cc1NC(=O)C2,86.6%,97.5%,95.2%,89.8%,97.5%,107%,98.6%,101%,118%,99.1%,89.6%,117%,104%,88.4%,82.6%,108%,110%,,,119%
Cc1cc([N+](=O)[O-])c(C)cc1C(=O)O,,101%,109%,99%,,100%,103%,110%,114%,105%,85.4%,105%,99.8%,97.4%,104%,112%,,104%,112%,96.6%
CC(C)[O-].CC(C)[O-].CN(CCN(C)Cc1cc(F)cc(F)c1[O-])Cc1cc(F)cc(F)c1[O-].[Ti+4],,,4.7% (active),15.9%,-59.5% (active),-22.8% (active),-39% (active),-23.3% (active),-52% (active),19.7%,-14.5% (active),-12.6% (active),9.76% (active),-11.1% (active),16.4%,8.02% (active),1.21% (active),-25.7% (active),-8.9% (active),
O=C1C[C@@H]2/C(=C(O)\C=C\c3ccccc3)C(=O)C=C[C@@H]2O1,,58.7%,1.95% (active),37.8%,39.7%,-50.7% (active),-68% (active),-23.7% (active),-35% (active),-21.8% (active),-85.9% (active),3.39% (active),-17.7% (active),-54% (active),12.5%,6.97% (active),10.2%,-53.2% (active),25.6%,
Cc1c(C(N)=O)sc2c1c(=O)n(Cc1ccccc1)c1nnc(S(=O)(=O)CC(=O)Nc3ccc(Cl)cc3)n21,,64.9%,35.2%,35%,55.2%,67.4%,44.1%,,33.1%,56%,87%,18%,10.1%,68.2%,,,,21.9%,43.6%,22.6%
COc1ccc(C2CC(c3ccc(OC)c(OC)c3)=NN2C(=O)c2cc(OC)c(OC)c(OC)c2)cc1 (stereo unspecified),,38.9%,26%,30.5%,5.8% (active),41.9%,36.1%,70.5%,12.6%,41.5%,21.1%,18.4%,48.7%,12.1%,24.3%,47.1%,20.6%,-1.1% (active),48.2%,
COC1=CC(c2ccc[nH]2)=N/C1=C\c1[nH]c(C)c(C(=O)CCC(=O)Oc2ccc3c(c2)CCC2C3CC[C@]3(C)C(=O)CC[C@@H]23)c1C (stereo partly specified),,95.4%,53%,60.6%,78%,65%,,97.3%,91.3%,63.3%,52.9%,107%,62.7%,60.1%,32.9%,25.6%,10.1%,26.8%,,102%
O=C1NCN(c2ccccc2)C12CCN(CCCC(c1ccc(F)cc1)c1ccc(F)cc1)CC2,72%,78.2%,55.2%,96.3%,41.4%,78.2%,61.9%,56.8%,81%,,26.1%,66.1%,61.7%,76.8%,94.4%,34.3%,8.54% (active),,,57.7%
CCC(C)CC(CC)NCCN1CCN(C(CC)CC(C)CC)C1=S (stereo unspecified),,47.1%,25.2%,33.4%,,23.9%,-0.0423% (active),20.3%,94.1%,36.9%,41.4%,58.5%,52.4%,59.6%,24.3%,38.5%,,-24.6% (active),23%,61.9%
CC(C)(C)c1ccc(C(O)CCCN2CCC(C(O)(c3ccccc3)c3ccccc3)CC2)cc1 (stereo unspecified),,4.49% (active),-85.4% (active),-4.17% (active),,-98.1% (active),-93.9% (active),,-76.1% (active),4.51% (active),-80.9% (active),-81.7% (active),-88.2% (active),1.36% (active),-23.6% (active),-13.2% (active),,-92.7% (active),28.3%,50.3%
Cc1cc(Cl)ccc1Nc1nc(C(F)(F)F)ccc1C(=O)NCC(=O)N/N=C/c1c(Cl)cccc1Cl,97.7%,90.5%,67.7%,-16.1% (active),70.5%,63%,56.3%,85.7%,98.2%,,65.9%,76.8%,57.7%,0.101% (active),19.5%,50.8%,42.2%,,48%,83.3%
COc1ccc(-c2c(-c3cc(OC)c(OC)c(OC)c3)noc2N)cc1,52.7%,38.7%,22.2%,21.8%,-60.7% (active),43.9%,17.6%,58.6%,72.6%,27.6%,41.7%,67.3%,,28.2%,9.85% (active),13%,8.86% (active),,45.9%,22.8%
COc1ccc(C2CC(c3ccc(OC)c(OC)c3)=NN2C(=O)c2cc(OC)c(OC)c(OC)c2)c(OC)c1 (stereo unspecified),,91.8%,80.6%,64.3%,42%,58%,56.6%,80.2%,68.2%,91.3%,42.2%,87.7%,65.2%,34.6%,92.9%,106%,48.7%,59.9%,86.7%,
CN1C(=O)C(=Cc2cn(Cc3ccccc3)c3ccc(Br)cc23)C(=O)N(C)C1=O,,98.6%,97.5%,89.1%,,73.3%,102%,113%,107%,96.6%,90.1%,58.3%,96.3%,97.1%,101%,87.6%,,101%,108%,-91.3% (active)
